LDHA inh = qHTS assay for inhibitors of human lactate dehydrogenase; purified LDHA, NADH/diaphorase-resazurin fluorescence; stronger effect = lower value; activity change, % (values are at about 110 or 230 µM); hit rate 0.15% among 480,000; AID 1347041, 2019; in the data active = activity change below about -30%; inconclusive = mostly about -25% to -30%;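 also: plate controls were DMSO wells for no effect and wells without enzyme for full effect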
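Human LDH5 (2 nM) was incubated with 0.06 mM NADH and 0.2 mM pyruvate for 5 min at room temperature in Tris pH 7.4. Remaining NADH was coupled through diaphorase/resazurin, and resorufin fluorescence was read at 0 and 20 min.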
TDP1 cell CPT = qHTS for Inhibitors of human tyrosyl-DNA phosphodiesterase 1 (TDP1): qHTS in cells in presence of CPT | chicken DT40 Tdp1-/-;hTDP1 cells + 20 nM CPT, ATP luminescence, 48 h | AID 686979, 2013 | Potency, µM (doses to about 46.2 µM), for inactives: at the highest dose activity change, negative = growth inhibition, actives largely listed as inhibitors | hit rate 12% among 420,000; also: potency is read from the fitted curve at half-maximal effect; nearly all actives have a fitted effect of over 55% in size
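Cell growth measured by CellTiter-Glo luminescence after a minimum 48 h, 37 C compound exposure with 20 nM CPT in Tdp1-knockout DT40 cells stably expressing hTDP1, seeded 400/well; qHTS titration format.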
TDP1 cell noCPT = qHTS for Inhibitors of human tyrosyl-DNA phosphodiesterase 1 (TDP1): qHTS in cells in absence of CPT | Potency, µM (series often up to 46.2 µM), inactives show at the top dose activity change, negative = growth inhibition, usual class: inhibitors | DT40 Tdp1-/- hTDP1 cells, no CPT, ATP luminescence, 48 h | hit rate 15% among 420,000 | AID 686978, 2013; also: potency is read from the fitted curve at half-maximal effect; nearly all actives have a fitted effect of over 55% in size
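Stably hTDP1-transfected Tdp1-null chicken DT40 cells were treated with library compounds minus camptothecin and grown for at least 48 hr at 37 °C, after which cellular ATP was quantified by luminescence.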
RORgamma inh = qHTS for inhibitors of ROR gamma transcriptional activity; hit rate 5.4% among 310,000; Potency, µM (titrated, usually from 53.6 µM), for the others: at the top dose activity change, negative = inhibition, actives largely listed as inhibitors; AID 2551, 2010; Nuclear receptor ROR-gamma (Mus musculus), P51450; Drosophila S2 Gal4-RORgamma UAS-luciferase reporter, 20 h; also: potency is read from the fitted curve at half-maximal effect; nearly all actives have a fitted effect of over 60% in size
Target sequence (P51450 whole entry, looked up, the tested form may be a part): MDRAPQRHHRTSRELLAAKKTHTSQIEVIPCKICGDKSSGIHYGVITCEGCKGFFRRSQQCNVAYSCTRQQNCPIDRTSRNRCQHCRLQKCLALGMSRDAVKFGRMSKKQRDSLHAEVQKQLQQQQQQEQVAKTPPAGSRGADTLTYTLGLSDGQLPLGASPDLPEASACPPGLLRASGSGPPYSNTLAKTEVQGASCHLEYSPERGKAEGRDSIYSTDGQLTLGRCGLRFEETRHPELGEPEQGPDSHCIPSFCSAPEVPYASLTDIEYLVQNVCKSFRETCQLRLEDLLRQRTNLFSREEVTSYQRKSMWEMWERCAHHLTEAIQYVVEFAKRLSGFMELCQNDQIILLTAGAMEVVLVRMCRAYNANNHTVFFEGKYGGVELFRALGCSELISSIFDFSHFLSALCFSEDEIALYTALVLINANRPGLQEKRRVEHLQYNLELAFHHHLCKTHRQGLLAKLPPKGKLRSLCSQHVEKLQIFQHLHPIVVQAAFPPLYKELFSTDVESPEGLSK
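Luciferase reporter read in Schneider cells carrying Gal4-RORγ (mouse) and UAS-Photinus luciferase; cells given compound 1 h before 700 uM copper sulfate induction, then incubated 20 h at ambient temperature.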
IL-1B inflam inh = qHTS for Inhibitors of Inflammasome Signaling: IL-1-beta AlphaLISA Primary Screen; THP-1 LPS/ATP IL-1B secretion, AlphaLISA, 16 h; stronger effect = lower value; activity change, % at 57.5 µM; hit rate 4.7% among 360,000; in the data active = activity change below about -50%; inconclusive = mostly about -30% to -49%
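THP-1 cells pretreated 1 hr with compounds (up to 57.5 uM final), then stimulated with LPS (250 ng/mL final) plus ATP (1.25 mM final); secreted IL-1B measured by AlphaLISA after 16 hr, decreased signal indicating inhibition.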
VP16 counter = VP16 counterscreen qHTS for inhibitors of ROR gamma transcriptional activity; Potency, µM (doses to about 53.6 µM), for the others: at the highest dose activity, negative = inhibition, actives largely listed as inhibitors; Drosophila S2 Gal4-VP16 UAS-luciferase, luminescence, 20 h; hit rate 3.5% among 310,000;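 also: Gal4-VP16 expression switched on by copper sulfate through the metallothionein promoter; potency is read from the fitted curve at half-maximal effect; nearly all actives have a fitted effect of over 50% in size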
An asterisk follows results filed as active; [ ] = dose if it differs, or a comment. An excerpt weighted towards active compounds, which were near 18% of everything screened. Unless noted, calls follow the shape of the dose curve; as a rule, active = well fitted curve in the direction sought with a large enough effect; inconclusive = small, poorly fitted or top-dose-only effect, or another doubt; inactive = no such curve, though single readings can be large; an effect the other way counts as inactive or inconclusive. Unless noted, % is scaled to controls: 0 for no effect and ±100 for the full control effect.

Results for Nc1ncnc(Nc2ccccc2Cl)c1[N+](=O)[O-] ?
LDHA inh: -7.2

Results for CC1CCCC(c2ccc(O)cc2)(c2ccc(O)cc2)C1 (stereo unspecified) ?
LDHA inh: 0.4

How did CC1CCCCC1n1c(=S)[nH]c2ccccc2c1=O (stereo unspecified) do in these assays?
LDHA inh: -13.5; TDP1 cell CPT: 23.1µM*; TDP1 cell noCPT: inconclusive; RORgamma inh: inconclusive; IL-1B inflam inh: 22.1; VP16 counter: -13.8%

What do the screens show for `Cc1nc(-c2ccc(O)c(O)c2)cs1`?
LDHA inh: 28.3; TDP1 cell CPT: 16.4µM*; TDP1 cell noCPT: inconclusive; RORgamma inh: -32.1%; IL-1B inflam inh: 12.8; VP16 counter: inconclusive

How did COc1nc(Nc2cccc([N+](=O)[O-])c2)nc(OC)n1 do in these assays?
LDHA inh: -4.9; TDP1 cell CPT: 6.3%; TDP1 cell noCPT: -9.9%; RORgamma inh: 7.5%; IL-1B inflam inh: -8.1; VP16 counter: 6.5%

How did Cc1cc(C)c(NC(=O)CSc2ccc(-c3sc(-c4ccccc4)nc3C)nn2)c(C)c1 do in these assays?
LDHA inh: -1.7; TDP1 cell CPT: 23.1µM*; TDP1 cell noCPT: 14.6µM*

Results for CC(Oc1cccc(F)c1)C(=O)NCCc1cccs1 (stereo unspecified) ?
LDHA inh: -0.2

What do the screens show for `COc1cc(C2=N/C(=C\c3ccccc3)C(=O)O2)cc(OC)c1OC`?
TDP1 cell CPT: -21.1%[9.04 µM]; TDP1 cell noCPT: -3.6%[9.04 µM]; RORgamma inh: -32.2%; VP16 counter: 2.9%

Results for COC(=O)c1ccc(Cn2c(=O)cc(C)c3c(C)nn(C)c32)cc1 ?
LDHA inh: 0.8; TDP1 cell CPT: 10.3µM*; TDP1 cell noCPT: 16.4µM*

Results for CCc1ccc(NC(=O)Cn2c(=O)n(CCCC(=O)NCc3ccc4c(c3)OCO4)c(=O)c3ccccc32)cc1 ?
LDHA inh: -0.8; TDP1 cell CPT: 20.6µM*; TDP1 cell noCPT: inconclusive

How did COc1ccc(NC(=O)CSc2ncc3c(n2)-c2ccccc2N(C)S3(=O)=O)cc1Cl do in these assays?
LDHA inh: -13.3; TDP1 cell CPT: inconclusive; TDP1 cell noCPT: inconclusive

How did CCc1ccc(-c2cc(C(=O)O)c3ccccc3n2)cc1 do in these assays?
LDHA inh: -4.6

How did CC(C)C(=O)NC(=S)Nc1ccccc1C(F)(F)F do in these assays?
LDHA inh: 1.8; TDP1 cell CPT: 0.9%; TDP1 cell noCPT: -16.6%; RORgamma inh: 5.01µM*; IL-1B inflam inh: 0.0; VP16 counter: inconclusive

How did Cc1ccc(CNC(=O)c2ccccc2NC(=O)Cn2c(C)cc(C)c(C#N)c2=O)o1 do in these assays?
LDHA inh: 3.4

How did Cc1ccc(C(=O)NCCCN(C)CC(F)(F)F)cn1 do in these assays?
LDHA inh: 6.7

Results for O=C(CSC(=S)N1CCCC1)c1cc(Br)cc(Br)c1O ?
LDHA inh: 9.8; TDP1 cell CPT: inconclusive; TDP1 cell noCPT: inconclusive; RORgamma inh: inconclusive; IL-1B inflam inh: -12.3; VP16 counter: inconclusive

How did CCOC(=O)c1cc2c(C)[nH]c(C)c2cc(C(=O)OCC)c1=O do in these assays?
LDHA inh: 24.9; TDP1 cell CPT: inconclusive; TDP1 cell noCPT: 7.31µM*; RORgamma inh: 6.8%; IL-1B inflam inh: -16.1; VP16 counter: 8.6%

How did CC(C)(C)c1ccc(C(=O)NCCC(=O)O)cc1 do in these assays?
LDHA inh: 3.8

How did Cc1cc([N+](=O)[O-])nn1CCCC(=O)Nc1cc(Oc2ccccc2)cc([N+](=O)[O-])c1 do in these assays?
LDHA inh: -0.4; TDP1 cell CPT: 16.4µM*; TDP1 cell noCPT: 20.6µM*; RORgamma inh: 37.0%; IL-1B inflam inh: 0.0; VP16 counter: -4.0%

What do the screens show for `CCOc1ccc(S(=O)(=O)N2CCN(C(=O)c3cc4ccccc4o3)CC2)cc1`?
LDHA inh: -0.2; TDP1 cell CPT: 20.6µM*; TDP1 cell noCPT: 20.6µM*; IL-1B inflam inh: inconclusive

What do the screens show for `CCOc1ccc(CCNC(=O)C2CC(=O)N(C3CCCC3)C2)cc1OCC` (stereo unspecified)?
LDHA inh: -0.5; TDP1 cell CPT: -10.5%; TDP1 cell noCPT: -2.3%; RORgamma inh: 4.5%; IL-1B inflam inh: 41.9; VP16 counter: -1.3%

What do the screens show for `CCOC(=O)[C@@H]1[C@H]2COc3cc(OC)ccc3[C@@H]2N2C(=O)N(c3ccc(C(F)(F)F)cc3)C(=O)[C@]12C`?
LDHA inh: 0.7; TDP1 cell CPT: 23.1µM*; TDP1 cell noCPT: 20.6µM*; RORgamma inh: 18.9%; IL-1B inflam inh: -1.6; VP16 counter: 1.1%

How did COc1ccc(Nc2nc3ccccc3nc2NS(=O)(=O)c2ccc(Cl)cc2)cc1OC do in these assays?
LDHA inh: 0.3; TDP1 cell CPT: 9.2µM*; TDP1 cell noCPT: inconclusive

How did CCOc1cccc(C2c3[nH]c4ccccc4c3CCN2C(=O)CSc2ccccc2)c1 (stereo unspecified) do in these assays?
LDHA inh: 0.6; TDP1 cell CPT: inconclusive; TDP1 cell noCPT: inconclusive

How did NC(CSC(c1ccccc1)(c1ccccc1)c1cccc2ccccc12)C(=O)O (stereo unspecified) do in these assays?
LDHA inh: 33.5; TDP1 cell CPT: inconclusive; TDP1 cell noCPT: inconclusive; IL-1B inflam inh: -50.2*

Compound activity from PubChem.
